Results on 19 molecules are retold here after PubChem BioAssay (NCATS).

“And” between values parts separate entries of the source, which are not always exact repeats. Equal values may be shown once. Records with an inconclusive call do not appear. The source holds several records for some structures; these can differ, active in one and inactive in another. The source made the active and inactive calls. Calls follow the shape of the dose curve; as a rule, active = well fitted curve in the direction sought with a large enough effect; inconclusive = small, poorly fitted or top-dose-only effect, or another doubt; inactive = no such curve, though single readings can be large; an effect the other way counts as inactive or inconclusive.

Test [1] deals with Cytochrome P450 2C9 (Homo sapiens) (UniProt P11712). The test can be described thus: qHTS Assay for Inhibitors and Substrates of Cytochrome P450 2C9 (AID 883). Also: nearly all actives have a fitted effect of over 60% in size. Also: potency is read from the fitted curve at half-maximal effect. As to activity change, negative = inhibition: % is scaled to controls: 0 for no effect and ±100 for the full control effect. The note with it: recombinant CYP2C9, luciferin-H luminescence, 60 min; series mostly up to 11.4 µM. A digest of the protocol:
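Luminescent read-out of deoxyluciferin hydroxylation, normalized to 57uM sulphaphenazole (AC100). Reaction: 10nM enzyme, 100uM Luciferin-H (equal to KM), 25mM KPO4, 10 min compound preincubation, then 60 min with NADPH regeneration, both at 37C.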
In general terms: Quantitative high-throughput screening tests each substance at several concentrations.

Test [2] has as its target Cytochrome P450 3A4 (Homo sapiens) (UniProt P08684). Briefly: qHTS Assay for Inhibitors and Substrates of Cytochrome P450 3A4 (AID 884). Also: nearly all actives have a fitted effect of over 50% in size. Also: potency is read from the fitted curve at half-maximal effect. As to activity change, negative = inhibition: % is scaled to controls: 0 for no effect and ±100 for the full control effect. The note with it: recombinant CYP3A4, Luciferin-PPXE luminescence; series mostly up to 57.1 µM. The procedure, abridged:
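20 nM human CYP3A4 with 25 uM Luciferin-PPXE (at KM) in 200 mM KPO4, preincubated 10 min with compound; NADPH regeneration started a 60 min RT reaction. Luciferin detected by luminescence, normalized to 57 uM ketoconazole as full inhibition.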

Test [3] has the same target. Briefly: qHTS Assay for Activators of Cytochrome P450 3A4 (AID 885). Also: nearly all actives have a fitted effect of over 65% in size. The note with it: recombinant CYP3A4, Luciferin-PPXE luminescence, 60 min; series mostly up to 57.1 µM. The procedure, abridged:
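Quantitative HTS format: compounds preincubated with 20nM human CYP3A4 and Luciferin-PPXE substrate at KM, reaction started by NADPH regeneration, stopped after 60 min, luciferase luminescence read 20 min later.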

The target in test [4] is Cytochrome P450 2D6 (Homo sapiens) (UniProt P10635). Briefly: qHTS Assay for Inhibitors and Substrates of Cytochrome P450 2D6 (AID 891). Also: nearly all actives have a fitted effect of over 60% in size. Also: potency is read from the fitted curve at half-maximal effect.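 As to activity change, negative = inhibition: luciferin methyl ether substrate demethylated by CYP2D6 with NADPH regeneration; % is scaled to controls: 0 for no effect and ±100 for the full control effect.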 The note with it: recombinant CYP2D6, luciferin-ME EGE luminescence; series mostly up to 11.4 µM. A digest of the protocol:
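Human CYP2D6 (5 nM) with 30 uM Luciferin-ME EGE (at Km) in 100 mM KPO4, compound preincubated 10 min, then NADPH regeneration system for 60 min at room temperature. Luciferin read by luminescence; normalized to 1.43 uM quinidine.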

In test [5] the target is Cytochrome P450 2C19 (Homo sapiens) (UniProt P33261). The test can be described thus: qHTS Assay for Inhibitors and Substrates of Cytochrome P450 2C19 (AID 899). Also: nearly all actives have a fitted effect of over 60% in size. Also: potency is read from the fitted curve at half-maximal effect. Conditions: recombinant CYP2C19, luciferin-H EGE luminescence; series mostly up to 11.4 µM. The procedure, abridged: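 Luminescence readout of luciferin formed from 10uM Luciferin-H EGE (KM level) by 5 nM CYP2C19 in 50mM KPO4. 60 min NADPH-driven reaction at 37C after 10 min compound preincubation; data scaled to 57uM ketoconazole inhibition.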
Sequence of Cytochrome P450 2C19 (Homo sapiens) (P33261 whole entry, looked up): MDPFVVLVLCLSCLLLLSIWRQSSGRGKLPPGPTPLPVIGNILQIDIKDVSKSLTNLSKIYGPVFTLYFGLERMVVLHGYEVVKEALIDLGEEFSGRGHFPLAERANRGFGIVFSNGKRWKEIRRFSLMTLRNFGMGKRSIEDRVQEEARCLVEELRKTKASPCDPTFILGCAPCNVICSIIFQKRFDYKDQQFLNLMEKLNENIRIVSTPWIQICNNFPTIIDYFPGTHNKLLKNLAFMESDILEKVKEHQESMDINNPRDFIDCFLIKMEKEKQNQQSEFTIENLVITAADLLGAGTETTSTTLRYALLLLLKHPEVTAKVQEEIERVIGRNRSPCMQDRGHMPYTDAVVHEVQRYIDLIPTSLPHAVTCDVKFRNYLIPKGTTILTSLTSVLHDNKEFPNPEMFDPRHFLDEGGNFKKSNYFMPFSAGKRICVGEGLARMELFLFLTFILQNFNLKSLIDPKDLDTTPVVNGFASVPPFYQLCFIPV

Sequence of Cytochrome P450 2C9 (Homo sapiens) (P11712 whole entry, looked up): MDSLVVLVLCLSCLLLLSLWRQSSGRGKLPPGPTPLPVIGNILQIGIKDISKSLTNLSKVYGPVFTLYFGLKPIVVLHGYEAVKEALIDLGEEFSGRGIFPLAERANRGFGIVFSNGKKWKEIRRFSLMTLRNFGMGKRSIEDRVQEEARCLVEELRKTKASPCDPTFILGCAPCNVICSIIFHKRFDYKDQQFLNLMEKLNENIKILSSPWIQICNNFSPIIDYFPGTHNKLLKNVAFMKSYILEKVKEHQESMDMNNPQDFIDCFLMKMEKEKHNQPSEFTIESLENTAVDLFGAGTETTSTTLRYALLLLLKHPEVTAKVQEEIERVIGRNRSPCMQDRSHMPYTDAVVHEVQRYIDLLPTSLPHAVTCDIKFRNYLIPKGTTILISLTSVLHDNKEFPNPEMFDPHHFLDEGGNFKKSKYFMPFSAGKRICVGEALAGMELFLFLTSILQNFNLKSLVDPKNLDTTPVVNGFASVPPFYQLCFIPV
Sequence of Cytochrome P450 2D6 (Homo sapiens) (P10635 whole entry, looked up): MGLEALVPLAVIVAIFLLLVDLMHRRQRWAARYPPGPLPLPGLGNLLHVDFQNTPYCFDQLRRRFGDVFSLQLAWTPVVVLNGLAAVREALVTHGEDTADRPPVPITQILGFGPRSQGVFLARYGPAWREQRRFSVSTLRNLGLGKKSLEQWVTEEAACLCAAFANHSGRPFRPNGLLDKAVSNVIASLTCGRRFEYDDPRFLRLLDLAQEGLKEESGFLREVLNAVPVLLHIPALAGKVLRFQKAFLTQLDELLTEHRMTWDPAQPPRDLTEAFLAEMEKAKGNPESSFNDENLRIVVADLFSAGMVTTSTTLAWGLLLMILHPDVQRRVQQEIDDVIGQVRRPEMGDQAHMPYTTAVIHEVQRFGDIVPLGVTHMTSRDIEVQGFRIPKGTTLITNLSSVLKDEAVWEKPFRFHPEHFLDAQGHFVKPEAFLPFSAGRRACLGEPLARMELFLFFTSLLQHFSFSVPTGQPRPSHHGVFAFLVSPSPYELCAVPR
Sequence of Cytochrome P450 3A4 (Homo sapiens) (P08684 whole entry, looked up): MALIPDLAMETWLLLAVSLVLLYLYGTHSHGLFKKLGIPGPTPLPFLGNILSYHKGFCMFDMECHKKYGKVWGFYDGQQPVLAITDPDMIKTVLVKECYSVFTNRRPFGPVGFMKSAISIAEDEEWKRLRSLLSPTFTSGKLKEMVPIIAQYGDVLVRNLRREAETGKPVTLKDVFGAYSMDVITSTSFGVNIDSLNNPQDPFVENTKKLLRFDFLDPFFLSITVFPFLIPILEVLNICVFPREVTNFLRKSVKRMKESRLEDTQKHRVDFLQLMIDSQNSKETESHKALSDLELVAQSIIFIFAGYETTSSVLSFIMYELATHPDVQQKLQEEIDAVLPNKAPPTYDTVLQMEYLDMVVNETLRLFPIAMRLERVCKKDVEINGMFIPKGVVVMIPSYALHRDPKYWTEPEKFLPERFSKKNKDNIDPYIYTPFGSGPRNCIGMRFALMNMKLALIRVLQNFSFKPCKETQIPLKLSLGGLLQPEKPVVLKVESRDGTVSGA

Turning to `COC(=O)NC(/C(C(=O)OC)=C(\C)NCc1ccccc1)c1ccc(F)cc1` (stereo not given), the Potency is 2.51 µM (active) in test [1], 3.16 µM (active) in test [2], 1 µM (active) in test [4] and 251 nM (active) in test [5]. Further, the activity change, positive = activation in test [3] was -71.8% [at 11.4 µM] (inactive).

With `CCCCCCC(=O)Cc1cc(OC)c(OC)cc1/C=C(/C(C)=O)C(=O)OC`, the Potency result in test [1] and in test [4] was “inactive” in each case. Also, the values for the Potency in test [2] and in test [5] were 3.98 µM (active) and 2000 nM (active), respectively. Besides, the activity change, positive = activation in test [3] was -68.2% [at 11.4 µM] (inactive).

Take `COc1ccc(/C=C/N(CCc2ccc(OC)c(OC)c2)C(C)=O)cc1`: the Potency in test [1] is 3.16 µM (active); in test [2] it was 2 µM (active); in test [5], 794 nM (active). In test [3], the activity change, positive = activation is -88.6% [at 11.4 µM] (inactive). In test [4], the Potency result is “inactive”.

Take `COC(=O)NC(c1cccc(C)c1)[C@]1(C(C)=O)CCOC1=O` (stereo not given in full): the Potency in test [1] was 3.16 µM (active); in test [2] it was 0.0316 µM (active); in test [5] it was 39.8 nM (active). Further, the activity change, positive = activation in test [3] is -88.5% [at 11.4 µM] (inactive). For the same molecule, in test [4], the Potency result was “inactive”.

Turning to `COC(=O)C1=C(C)N(Cc2ccccc2)C2=C3C(=O)N(C)C(=O)C3[C@@](O)(C(=O)OC)C(=O)N2C1c1ccccc1` (stereo not given in full), the Potency result in test [1], in test [4] and in test [5] was “inactive” each time. The activity change, negative = inhibition in test [2] was -21.3% [at 11.4 µM] (inactive). Further, the activity change, positive = activation in test [3] is -32.3% [at 11.4 µM] (inactive).

With `CC#CC(C)C(OCOC)C(CC(C)Cc1cc(Br)cc(OCc2ccccc2)c1OC)OC` (stereo not given), the Potency result in test [1], in test [4] and in test [5] was “inactive” throughout. The Potency in test [2] was 3.16 µM (active). Besides, in test [3], the activity change, positive = activation is -76.2% [at 11.4 µM] (inactive).

For `CC1CN2C(CCC(C)C2c2ccc(Br)cc2)C(=O)O1` (stereo not given), the Potency entry in test [1] and in test [4] was “inactive” each time. Also, the activity change, negative = inhibition in test [2] was -15.8% [at 11.4 µM] (inactive) and -28.1% [at 11.4 µM] (inactive). The activity change, positive = activation in test [3] is -51.1% [at 11.4 µM] (inactive). Moreover, the Potency result in test [5] was “inactive and 501 nM (active)”.

Regarding `COC(=O)N(/C=C/c1ccc(OC)cc1)CCc1ccc(OC)c(OC)c1`, the Potency in test [1] was 3.16 µM (active); in test [2] it was 3.98 µM (active); in test [5], 3980 nM (active). Moreover, the activity change, positive = activation in test [3] is -93.3% [at 11.4 µM] (inactive). Further, in test [4], the Potency entry is “inactive”.

In the case of `C=CCC1C=CC(Oc2ccc(OC)cc2)C(CO)O1` (stereo not given), the Potency entry in test [1], in test [4] and in test [5] was “inactive” each time. Further, in test [2], the Potency is 3.98 µM (active). Further, in test [3], the activity change, positive = activation is -64.8% [at 11.4 µM] (inactive).

`C=CCOC(=O)C(C(C)=O)C(NC(=O)OC)c1cccs1` (stereo not given): the Potency result in test [1] and in test [4] was “inactive” throughout. Moreover, the results for the Potency in test [2] and in test [5] were 3.16 µM (active) and 398 nM (active), respectively. Moreover, the activity change, positive = activation in test [3] was -101% [at 11.4 µM] (inactive).

`CC(=O)c1ccc(OC2C(O)COC2/C=C/c2ccc(Cl)cc2)cc1` (stereo not given): the Potency entry in test [1], in test [4] and in test [5] was “inactive” each time. Moreover, the activity change, negative = inhibition in test [2] is -27.7% [at 11.4 µM] (inactive). In test [3], the activity change, positive = activation was -50% [at 11.4 µM] (inactive).

For the molecule `C=COCC1CN2C(CCC(C)C2c2ccc(Br)cc2)C(=O)O1` (stereo not given), the Potency result in test [1] and in test [4] was “inactive” in each case. The Potency is 3.16 µM (active) and 794 nM (active) in test [2]; 316 nM (active) and 79.4 nM (active) in test [5]. For the same molecule, the activity change, positive = activation in test [3] was -65.3% [at 11.4 µM] (inactive) and -87.4% [at 11.4 µM] (inactive).

In the case of `CCCCCCC1Cc2cc(OC)c(OC)cc2C(C(C(=O)OCC)C(=O)OCC)O1` (stereo not given), the Potency entry in test [1] and in test [4] was “inactive” throughout. Also, the Potency in test [2] is 3.16 µM (active) and 1.58 µM (active); in test [5], “inactive and 3.16 µM (active)”. For the same molecule, the activity change, positive = activation in test [3] was -66.2% [at 11.4 µM] (inactive) and -65.3% [at 11.4 µM] (inactive).

Turning to `CCOC(=O)OCC1OC(C#Cc2ccc(F)cc2F)C=CC1OC(=O)OCC` (stereo not given), the Potency entry in test [1], in test [4] and in test [5] was “inactive” in each case. In addition, in test [2], the Potency was 3.16 µM (active). Besides, the activity change, positive = activation in test [3] is -75.6% [at 11.4 µM] (inactive).

With `C=CCOC(=O)C(C(C)=O)C(NC(=O)OC)c1cccc(C)c1` (stereo not given), the Potency result in test [1] and in test [4] was “inactive” throughout. Besides, the Potency in test [2] was 2.51 µM (active); in test [5] it was 794 nM (active). In addition, the activity change, positive = activation in test [3] was -86.6% [at 11.4 µM] (inactive).

For `CN(C)c1cccc(OC2C=CC(C#Cc3ccccc3)OC2CO)c1` (stereo not given), the Potency entry in test [1] and in test [4] was “inactive” in each case. Further, the Potency in test [2] was 3.98 µM (active); in test [5], 3980 nM (active). Moreover, the activity change, positive = activation in test [3] was -83.1% [at 11.4 µM] (inactive).

For `COc1ccc(/C=C/NC(=O)c2ccc(OC)cc2)cc1`, the Potency result in test [1], in test [4] and in test [5] was “inactive” in each case. Moreover, the Potency in test [2] is 3.16 µM (active). The activity change, positive = activation in test [3] is -68.6% [at 11.4 µM] (inactive).

Turning to `COC(=O)C1=C(C)N(Cc2ccccc2)[C@]23O[C@](C(=O)OC)(C(=O)N2C1c1ccccc1)C(c1ccccc1)C3C(=O)c1ccccc1` (stereo not given in full), the Potency entry in test [1], in test [4] and in test [5] was “inactive” throughout. Also, the activity change, negative = inhibition in test [2] is -26.7% [at 11.4 µM] (inactive). Besides, in test [3], the activity change, positive = activation was -32.3% [at 11.4 µM] (inactive).

As to `COc1ccc(OC2C=CC(c3ccccc3)OC2CO)c(C(C)(C)C)c1` (stereo not given), the Potency was 3.16 µM (active) in test [1], 0.794 µM (active) in test [2] and 3160 nM (active) in test [5]. For the same molecule, the activity change, positive = activation in test [3] is -79.5% [at 11.4 µM] (inactive). In addition, in test [4], the Potency result is “inactive”.
